The panel holds about 79,000 compounds, 15% with a hit somewhere; the sample as a whole holds those more often. Active and inactive are the calls of the source. No stated cut-off is given here; in the data, active means growth inhibition above about 70%; inactive means the rest. Where a SMILES comes first, the peptide text is derived from it. [ ]: non-standard residue; d: D form. Ac5c = NC1(C(=O)O)CCCC1
Legend:
[1] = NCI Yeast Anticancer Drug Screen. Data for the rad50 strain (AID 155);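 further: 0% = growth of vehicle-only cultures of the same strain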; settings: S. cerevisiae rad50 strain growth inhibition; at 50.0 µM; hits give high values
In short: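 Vehicle-treated cultures provide the reference for the growth inhibition reported for compound-exposed, repair-deficient yeast.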

[2] = NCI Yeast Anticancer Drug Screen. Data for the mec2-1 strain (AID 157); settings: S. cerevisiae mec2-1 strain, at 50.0 µM, hits give high values
In short: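 Each compound was tested on mec2-1 yeast, a strain altered in DNA damage repair or cell cycle control. Growth inhibition is reported relative to vehicle.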

[3] = NCI Yeast Anticancer Drug Screen. Data for the sgs1 mgt1 strain (AID 161);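 further: 0% = growth of cultures given vehicle only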; settings: S. cerevisiae sgs1 mgt1 strain, at 50.0 µM, hits give high values
In short: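 Inhibition of yeast growth, normalised to vehicle-treated controls, is reported for a strain bearing genetic alterations in DNA damage repair.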

[4] = NCI Yeast Anticancer Drug Screen. Data for the cln2 rad14 strain (AID 165);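 further: 0% = growth equal to vehicle treated cultures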; settings: S. cerevisiae cln2 rad14 strain, at 50.0 µM, hits give high values
In short: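 Test compounds were added to cln2 rad14 yeast cultures; inhibition of growth was then determined by comparison with vehicle treatment.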

[5] = NCI Yeast Anticancer Drug Screen. Data for the bub3 strain (AID 167); settings: S. cerevisiae bub3 mutant strain, at 50.0 µM, hits give high values
In short: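 Mutant yeast screening strain plus compound; vehicle-treated cultures serve as the 0% inhibition reference.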

[6] = NCI Yeast Anticancer Drug Screen. Data for the mlh1 rad18 strain (AID 175); settings: S. cerevisiae mlh1 rad18 strain growth inhibition; at 50.0 µM; hits give high values
In short: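 Inhibition values reflect reduced growth of mutant yeast versus vehicle-treated controls following compound exposure; the mutations affect DNA damage repair.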

Measured: growth inhibition

OCC(O)C(O)C(O)C(O)C(O)C(O)CO (configuration not stated)
inactive: [1] 1.8% | [2] 3.65% | [3] 7.35% | [4] 5.75% | [5] -1.2% | [6] 3.35%

CCCCCCCCCCCCCCCCOc1ccc(OC)cc1C(=O)NNC(=S)SC
inactive: [1] 14.7% | [2] -0.1% | [3] 24.6% | [4] 8.55% | [5] 34% | [6] 21.2%

CC1C[P+](c2ccccc2)(c2ccccc2)Cc2ccccc21 (configuration not stated)
inactive: [1] 3.4% | [2] 9.75% | [3] -8.25% | [4] -13.4% | [5] -1.85% | [6] 4.6%

COc1ccc(-c2cc(=O)c3cccc(CC(=O)O)c3o2)cc1OC
active: [1] 99.2% | [2] 99.2% | [3] 97.5% | [4] 98.8% | [5] 99.3% | [6] 99.2%

COc1cc(C(=O)C/C(CCC(=O)Nc2ccc(Cl)cc2Cl)=N/NC(=O)C(N)=O)ccc1O
inactive: [1] -12.8% | [2] -2.45% | [3] -34.8% | [4] 22.4% | [5] -1.45% | [6] -20.4%

CC1(C)C(=O)NC(=O)N1CO
inactive: [1] 27.1% | [2] 2.4% | [3] -5.45% | [4] 19.9% | [5] 14.9% | [6] 20%

CN1CC(O)c2cc(N=NC(N)=O)c(O)cc21 (configuration not stated)
inactive: [1] -16.6% | [2] -9.5% | [3] -4.85% | [4] 5.85% | [5] -7.25% | [6] -2.45%

CN1CCC(C)(c2ccccc2)C(=O)C1 (configuration not stated)
inactive: [1] 2% | [2] 3.85% | [3] 11% | [4] -28.6% | [5] -10.3% | [6] 12.7%

CCC(COCC(CC)C(=O)O)C(=O)O (configuration not stated)
inactive: [1] 11.3% | [2] 1.1% | [3] 18.6% | [4] 19.1% | [5] 12.7% | [6] 15.2%

NC(CCCNCc1ccccc1)C(=O)O (configuration not stated)
inactive: [1] 31.9% | [2] 6.85% | [3] 1.65% | [4] 12.3% | [5] 36.9% | [6] 16.3%

CC1CCCCC[N+]1(C)CCO (configuration not stated)
inactive: [1] -8.5% | [2] -7.15% | [3] -6.25% | [4] -30.7% | [5] -7.85% | [6] -4.8%

CN(NC(=O)CCCl)C1=NCCN1
inactive: [1] 5.15% | [2] -4.6% | [3] -3.95% | [4] -11% | [5] 8.1% | [6] 16.7%

C/C=C/C(O)CC (configuration not stated)
inactive: [1] 13.8% | [2] -38.4% | [3] 3.2% | [4] -0.85% | [5] -10.8% | [6] 0.5%

CC(=O)NC(CCCNC(=O)OCc1ccccc1)C(=O)NCc1ccccc1 (configuration not stated)
inactive: [1] -9.1% | [2] -20.9% | [3] -30% | [4] -1.35% | [5] -16.9% | [6] -36%

COc1cc2c(cc1C)C1=C(C)C(=O)OC1[C@@H](O)[C@@H]2C (some centres not stated)
inactive: [1] 16.9% | [2] 11.6% | [3] 18.4% | [4] 3.45% | [5] 18.9% | [6] 18.8%

O=C(CCc1ccc(O)c(O)c1)NCCc1cc(O)cc(OCc2ccccc2)c1
inactive: [1] 9.45% | [2] -6.65% | [3] -10.6% | [4] -19.1% | [5] -44.3% | [6] -73.5%

CC(C)NC(=O)CS(=O)(=O)c1ccc(N)cc1
inactive: [1] -2.3% | [2] -11.8% | [3] 2.1% | [4] -0.3% | [5] 30% | [6] 7.7%

Cc1ccc(C)c(CNC(=O)C2CCCCC2C(=O)O)c1 (configuration not stated)
inactive: [1] 9.3% | [2] 33.6% | [3] 37.2% | [4] -0.6% | [5] 34.6% | [6] -3.2%

O=C(O)C1(C(=O)O)CC2C3C=CC(C3)C2C1 (configuration not stated)
inactive: [1] -7.75% | [2] -11.7% | [3] 0.35% | [4] -48.8% | [5] 18.8% | [6] 20.5%

S=C(NCc1ccc(Cl)cc1Cl)Nc1ccccc1
active: [2] 73% | [3] 75.8% | [6] 72.5%
inactive: [1] 23.1% | [4] -1.8% | [5] 64.7%

CCN/C(C)=C\C(=O)OCC
inactive: [1] -0.9% | [2] 8.95% | [3] -0.65% | [4] -17.2% | [5] -9.95% | [6] 1.25%

CCCCCCC(=O)N1SC(NC(=O)OC)=Nc2ccccc21
inactive: [1] 5.55% | [2] 7.3% | [3] 27.6% | [4] 36.5% | [5] 69.7% | [6] 41%

COc1ccc(N)cc1CO
inactive: [1] 8.85% | [2] -9.85% | [3] -15.3% | [4] -17.1% | [5] -12.3% | [6] 12.7%

CC(=O)C(C)(C)Cc1cc(C(C)(C)CC=O)on1
inactive: [1] -2.25% | [2] -0.8% | [3] -12.4% | [4] 5.35% | [5] 29.1% | [6] 4.95%

C=CCOCC(CCl)OC(=O)C(C)C (configuration not stated)
inactive: [1] -4.95% | [2] -11.8% | [3] -13.3% | [4] -9.9% | [5] 0.7% | [6] -20.2%

CN(NC(=O)CCCl)C1=NCCCCN1
inactive: [1] -6.6% | [2] -17.9% | [3] -4.95% | [4] 43.5% | [5] -0.5% | [6] 19.4%

Cc1cc(=O)[nH]c(NN)n1
inactive: [1] 1% | [2] -1.85% | [3] -1.85% | [4] 23.1% | [5] 21.9% | [6] 2.15%

CCOC(=O)C1=C(NC(C)(C)C)OCC1=O
inactive: [1] -10.7% | [2] -17.9% | [3] -2.2% | [4] 3.1% | [5] -16.6% | [6] 16.1%

CC(=O)OC(C)N(C(C)=O)c1ncc([N+](=O)[O-])s1 (configuration not stated)
inactive: [1] -21.8% | [2] 2.4% | [3] -2.95% | [4] -14.3% | [5] 46.5% | [6] 4.55%

Cn1nnc(CC[N+]2(C)CCOCC2)n1
inactive: [1] -3.35% | [2] 3.45% | [3] -3.35% | [4] -24.5% | [5] 6.05% | [6] 3.9%

CCCCCCCCC(=O)O (tested in a mixture with another compound)
inactive: [1] 2.3% | [2] 6.75% | [3] 9.95% | [4] 12.7% | [5] 2.85% | [6] 29.1%

CC1OC(c2c(Cl)cccc2[N+](=O)[O-])OC1C (configuration not stated)
inactive: [1] 3.5% | [2] -9.2% | [3] 5.6% | [4] 0.5% | [5] -7.6% | [6] 20%

N#CC(N)(C(=O)CCC(=O)Nc1cccc(Cl)c1)c1ccc(Cl)cc1 (configuration not stated)
inactive: [1] 1.7% | [2] 12.6% | [3] 7.7% | [4] 8.15% | [5] -2% | [6] 2.15%

CC(C)(C)OC(=O)[N+](=N)C(=O)C1CCC(=O)N1C(=O)OCc1ccccc1 (configuration not stated)
inactive: [1] -27.7% | [2] -33.6% | [3] -23.4% | [4] -11.4% | [5] -1.9% | [6] -20%

CCOC(=O)c1c(C(=O)Nc2ccccc2)c(-c2ccccc2)n(NC(N)=O)c1C
inactive: [1] 5.25% | [2] 5.95% | [3] 0.5% | [4] -2.4% | [5] 0.85% | [6] 2.95%

C/C(=C\c1ccc(OCCN2CCOCC2)cc1)c1ccc2c(c1)C(C)(C)CCC2(C)C
inactive: [1] -3.2% | [2] -11.9% | [3] 16.1% | [4] -4.95% | [5] -20.6% | [6] -25.9%

COC(=O)C1(NC(=O)C(C)NC(=O)C(CCCCN)NC(=O)C(CC(C)C)NC(C)=O)CCCC1 (configuration not stated) (Ac-LKA[Ac5c]-OMe; configuration not given here)
inactive: [1] 3.1% | [2] 4.7% | [3] 13.8% | [4] -6.25% | [5] -7.8% | [6] 8.05%

Cc1cc2ccccc2nc1-c1ccncc1
inactive: [1] 3.45% | [2] -3.15% | [3] -7.35% | [4] -44.6% | [5] -6.75% | [6] 1.2%

CCOC(=O)/C(O)=C(/C=NC(=S)c1ccncc1)C(=O)OCC
inactive: [1] -28.2% | [2] -29.8% | [3] -15.3% | [4] -6.45% | [5] -13.8% | [6] -31%

C=CCc1cc(C(Cc2ccccc2)NC(C)C)cc(OCc2ccccc2)c1OCc1ccccc1 (configuration not stated)
inactive: [1] 10.1% | [2] 11.5% | [3] 16.9% | [4] -3.95% | [5] 47.6% | [6] 50.9%

NCCCCCCN
inactive: [1] -50.6% | [2] -6.05% | [3] -36.6% | [4] -46.8% | [5] -45.5% | [6] -65%

CCCCCCCCCC(=O)OCC1OC(n2cc(F)c(=O)[nH]c2=O)C(N)C(OC(=O)CCCCCCCCC)C1O (configuration not stated)
inactive: [1] 42.8% | [2] 5.6% | [3] 17.1% | [4] 57.6% | [5] 8.85% | [6] 8.15%

From PubChem BioAssay (NCI)
